Compounds without any hit were thinned out: in the full panel of roughly 79,000, 15% have a hit. A number with no mark means an inactive call. Activity calls are given as the source filed them. No stated cut-off is given here; in the data, active means growth inhibition above about 70%; inactive means the rest.
Assay: NCI Yeast Anticancer Drug Screen. Data for the bub3 strain (AID 167)
Conditions: S. cerevisiae bub3 mutant strain, stronger effect = higher value
Protocol: Growth inhibition of yeast strains with defined genetic alterations is measured as a screen for potential anti-cancer activity. Selected strains with alterations in DNA damage repair or cell cycle control were exposed to compounds and growth inhibition was measured relative to vehicle treated controls. The strain used in this assay is bub3

[1] = at 5.0 µM (retest, dose inferred, filed as 0.5)
[2] = at 50.0 µM (retest, dose inferred, filed as 5.0)

SMILES | growth inhibition [1] | growth inhibition [2] | growth inhibition (at 50.0 µM)
CC1(C)C2CCC1(CS(=O)O)C(=O)C2.[Ag] (configuration not stated) | 99% (active) | 99% (active) | 99.5% (active)
O=C(COC(=O)C(c1ccccc1)c1ccccc1)c1ccc(Br)cc1 | 10% | 62% | 88% (active)
Clc1ccc(Cc2nc3ccccc3s2)c(Cl)c1 | 43% | 98% (active) | 92.5% (active)
CC(=O)Oc1ccc(/C=C2\N=C(c3ccccc3)OC2=O)c(OC(C)=O)c1 | -2% | 79% (active) | 9.55%
FC(F)(F)c1nc(SCc2ccc(Cl)cc2)n[nH]1 | -9% | 0% | -33.4%
O=C1c2ccccc2C(=O)c2cc(S(=O)(=O)Cl)ccc21 | 98% (active) | 99% (active) | 72.5% (active)
COc1ccc(Oc2c(OC)cc(NCCCCCNC(C)C)c3ncccc23)cc1 | 29% | 69% | 81% (active)
CCCCCCCCCCCC[n+]1ccc(C)cc1 | 80% (active) | 99% (active) | 98.9% (active)
Cn1cnc([N+](=O)[O-])c1Sc1nnnn1-c1ccccc1 | 42% | 75% (active) | 80.8% (active)
Cc1cc(Cl)c2c(c1)C(=O)/C(=C/c1ccc(Cl)cc1)O2 | -22% | 98% (active) | 88.7% (active)
CC(=O)N(C1=C(Cl)C(=O)c2ccccc2C1=O)c1ccc(C)cc1 | 99% (active) | 99% (active) | 96.5% (active)
CCCCNCc1c(O)ccc2ccccc12 | 21% | 99% (active) | 99% (active)
O=C1OC2(c3ccc(O)cc3Oc3cc(O)ccc32)c2c1c(-c1ccccc1)c(-c1ccccc1)c(-c1ccccc1)c2-c1ccccc1 | -1% | 59% | 50.9%
O=C(O)c1ccc(C(=O)c2ccccc2C(=O)O)cc1 | 0% | -1% | 99.7% (active)

Source: PubChem BioAssay (NCI)
